Chronic BCR inh = blocks chronic active B-cell receptor signaling. ABC-DLBCL IkBa-CBG/CBR reporter, luminescence ratio, 4 h. Potency, µM (series often up to 46.1 µM), for inactives: top-dose activity change, negative = inhibition, usual class: inhibitors. hit rate 0.05% among 340,000; active = well fitted inhibition curve with a large enough effect in the signal ratio, with a control signal flat, not every such curve was filed as active; inconclusive = small, poorly fitted or top-dose-only effect, or effect the other way, or a change in a side signal; the % refers to the signal ratio;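 also: potency is read from the fitted curve at half-maximal effect; plate controls were basal doxycycline-induced cells for no effect and cells given 10 µM MG132 for full effect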
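Compounds up to 46 uM were incubated four hours with TMD8 cells whose green CBG68 luciferase is fused to IkappaBalpha; red CBR luminescence normalised the signal, and concentration-effect curves were fitted to fusion, red and ratio data.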
MCF10A rereplic = induces DNA re-replication in MCF 10a normal breast cells; MCF 10A DNA re-replication, Hoechst nuclear intensity, 48 h; Potency, µM (top dose mostly 46.1 µM), for inactives: at the highest dose activity, positive = re-replication, usual class: activators; hit rate 2.9% among 350,000; AID 624296; also: potency is read from the fitted curve at half-maximal effect; % of control where 0% means no effect; nearly all actives have a fitted effect of over 50% in size
DT40 TDP1 CPT = growth inhibition of DT40 Tdp1-/-;hTDP1 cells with camptothecin (screen for TDP1 inhibitors); Potency, µM (top dose mostly 46.2 µM), for the others: at the top dose activity change, negative = growth inhibition, usual class: inhibitors; chicken DT40 Tdp1-/-;hTDP1 cells + 20 nM CPT, ATP luminescence, 48 h; hit rate 12% among 420,000; also: potency is read from the fitted curve at half-maximal effect; % is scaled to controls: 0 for no effect and ±100 for the full control effect; nearly all actives have a fitted effect of over 55% in size
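Chicken DT40 Tdp1-/- cells stably complemented with human TDP1 were seeded at 400 cells/well in medium containing 20 nM camptothecin, exposed to pin-transferred compounds, and grown at 37 °C for at least 48 hr. Viability was read as ATP luminescence.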
DT40 TDP1 no CPT = qHTS for Inhibitors of human tyrosyl-DNA phosphodiesterase 1 (TDP1): qHTS in cells in absence of CPT; hit rate 15% among 420,000; DT40 Tdp1-/- hTDP1 cells, no CPT, ATP luminescence, 48 h; Potency, µM (doses to about 46.2 µM), without a hit: top-dose activity change, negative = growth inhibition, hits mostly inhibitors; also: potency is read from the fitted curve at half-maximal effect; % is scaled to controls: 0 for no effect and ±100 for the full control effect; nearly all actives have a fitted effect of over 55% in size
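Readout: luminescence from CellTiter-Glo after 30 min in the dark at RT. Cells: DT40 Tdp1-/- with stable hTDP1, 400/well. Exposure: compounds alone, ≥48 hr, 37 °C.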
SW480 rerep = inducers of DNA re-replication in SW480 colon cancer cells | Potency, µM (top dose mostly 46.1 µM), without a hit: at the highest dose re-replication activation, most hits filed as activators | hit rate 1.8% among 340,000 | SW480 DNA re-replication, Hoechst DNA content imaging, 48 h; also: potency is read from the fitted curve at half-maximal effect; % of control where 0% means no effect; nearly all actives have a fitted effect of over 55% in size
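Hoechst fluorescence of nuclei (405 nm excitation, 500-530 nm emission) measured by plate-scanning imager after 48 hr compound exposure at 37 C; re-replication scored as increased number of nuclei with elevated intensity.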
IL-1B inflam inh = inhibitors of inflammasome signaling (IL-1 beta secretion). THP-1 LPS/ATP IL-1B secretion, AlphaLISA, 16 h; hits give low values. activity change, % at 57.5 µM. hit rate 4.7% among 360,000; in the data active = activity change below about -50%; inconclusive = mostly about -30% to -49%; also: % is scaled to controls: 0 for no effect and ±100 for the full control effect
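Secreted IL-1B measured by AlphaLISA bead assay after 16 h compound exposure of THP-1 cells; compounds (final up to 57.5 uM) added 1 h before LPS (250 ng/mL) and ATP (1.25 mM) stimulation; lower signal means less secretion.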
* = called active by the depositor; [ ] = remark or other dose. Shown are actives, neighbours in structure and some others; about 19% of the full set was active somewhere. Unless noted, calls follow the shape of the dose curve; as a rule, active = well fitted curve in the direction sought with a large enough effect; inconclusive = small, poorly fitted or top-dose-only effect, or another doubt; inactive = no such curve, though single readings can be large; an effect the other way counts as inactive or inconclusive.

For Cc1ccc2nc(/C=C/c3cccc(F)c3)ccc2c1 the results were Chronic BCR inh -20%, MCF10A rereplic inconclusive, DT40 TDP1 CPT 1%, DT40 TDP1 no CPT inconclusive, SW480 rerep 3% and IL-1B inflam inh 6.
For COC(=O)N1CCC2(CC1)CN(c1ccc(-c3ccccc3)cc1)C2 the results were DT40 TDP1 CPT 6% and DT40 TDP1 no CPT -23%.
COc1cc(NS(=O)(=O)c2ccc(NC(=O)c3ccccc3C(=O)O)cc2)nc(OC)n1 was read as DT40 TDP1 CPT 10% and DT40 TDP1 no CPT 5%.
COc1ccc(NS(=O)(=O)c2ccc(Cl)c(NC(=O)c3ccccc3F)c2)cc1 was read as Chronic BCR inh -4%, MCF10A rereplic 0%, DT40 TDP1 CPT inconclusive, DT40 TDP1 no CPT inconclusive, SW480 rerep 13% and IL-1B inflam inh -7.
Screening Cc1cc(C)c(C(=O)Nc2ccc(Br)c(C(F)(F)F)c2)c(C)c1 returned Chronic BCR inh inconclusive, MCF10A rereplic 23µM*, DT40 TDP1 CPT 16µM*, DT40 TDP1 no CPT 12µM*, SW480 rerep inconclusive and IL-1B inflam inh 0.
For Cn1c(=O)c([N+](=O)[O-])c(-n2cnc3ccccc32)c2ccccc21 the results were Chronic BCR inh 9%, MCF10A rereplic inconclusive, DT40 TDP1 CPT inconclusive, DT40 TDP1 no CPT 21µM*, SW480 rerep inconclusive and IL-1B inflam inh -98*.
For CC(C)(C)OC(=O)N1CCC(CC2CC(c3cccc(Br)c3)=NO2)(C(=O)NCC2CCCCC2)CC1 (configuration not stated) the results were Chronic BCR inh -1%, MCF10A rereplic 2%, DT40 TDP1 CPT inconclusive, DT40 TDP1 no CPT 16µM*, SW480 rerep -28%[9.22 µM] and IL-1B inflam inh -21.
For COc1ccc(Nc2ccc3cc(S(=O)(=O)N4CCCC4)ccc3n2)cc1Cl the results were DT40 TDP1 CPT 21µM* and DT40 TDP1 no CPT 21µM*.
For CCCOc1ccc(/C=N/Nc2ccc(C(=O)O)cc2)c(OCCC)c1 the results were Chronic BCR inh inconclusive, MCF10A rereplic 7.3µM*, DT40 TDP1 CPT inconclusive, DT40 TDP1 no CPT -21%, SW480 rerep inconclusive and IL-1B inflam inh inconclusive.
For COc1cc(C(=O)NN=Cc2ccc(N(C)C)cc2)cc(OC)c1OC the results were DT40 TDP1 CPT 0.92µM*, DT40 TDP1 no CPT 0.92µM* and IL-1B inflam inh 0.
For Cc1cc(C)c2nc(NCCCNC(=S)NCCCN(C)C)c(C#N)cc2c1 the results were Chronic BCR inh -26%, MCF10A rereplic 18µM*, DT40 TDP1 CPT 5.8µM*, DT40 TDP1 no CPT 5.8µM*, SW480 rerep 12µM* and IL-1B inflam inh -21.
`CCc1noc(C)c1C(=O)Oc1ccc(N(C)S(=O)(=O)c2ccc(C)cc2)cc1` gave Chronic BCR inh 2%, MCF10A rereplic 15%, DT40 TDP1 CPT 18µM*, DT40 TDP1 no CPT 2.6µM*, SW480 rerep -9% and IL-1B inflam inh -15.
`CCCCOCCCNC(=O)C[C@@H]1C[C@@]2(C(=O)OC)CC(C)(C)CC=C2N(Cc2cccc3ccccc23)C1=O` gave DT40 TDP1 CPT inconclusive, DT40 TDP1 no CPT inconclusive and IL-1B inflam inh -5.
For Cc1ccc(N2CCN(C(=O)CCS(=O)(=O)c3cc4c(cc3Cl)NC(=O)CO4)CC2)c(C)c1 the results were DT40 TDP1 CPT 23µM* and DT40 TDP1 no CPT 21µM*.
`Cc1cc(C)c(C(=O)NC2CCCc3c2cnn3-c2cccc(C)c2C)o1` (configuration not stated) gave Chronic BCR inh -8%, MCF10A rereplic inconclusive, DT40 TDP1 CPT 21µM*, DT40 TDP1 no CPT inconclusive, SW480 rerep inconclusive and IL-1B inflam inh 0.
Cc1cccc(C)c1OCC(O)CN1CCc2ccccc2C1 (configuration not stated) was read as MCF10A rereplic 2%, DT40 TDP1 CPT 4.6µM*, DT40 TDP1 no CPT 6.5µM*, SW480 rerep 1% and IL-1B inflam inh 12.
CNc1cncc(-c2ccc(CN3CCOCC3)cc2)n1 was read as DT40 TDP1 CPT inconclusive, DT40 TDP1 no CPT inconclusive and IL-1B inflam inh 23.
For Cc1ccccc1OCc1nnc(SCc2nc3ccccc3c(=O)[nH]2)n1C the results were Chronic BCR inh -5%, MCF10A rereplic -2%, DT40 TDP1 CPT 5%, DT40 TDP1 no CPT -2%, SW480 rerep 2% and IL-1B inflam inh 10.
`CCOC(=O)[C@H]1[C@H]2COc3cc(OC)ccc3[C@@H]2N2C(=O)N(c3ccc(Cl)cc3)C(=O)[C@@]12C` gave Chronic BCR inh 5%, MCF10A rereplic 15%, DT40 TDP1 CPT 18µM*, DT40 TDP1 no CPT inconclusive, SW480 rerep 0% and IL-1B inflam inh -1.
`Cc1cccc2nc(-c3ccco3)c(Nc3ccc4c(c3)OCCO4)n12` gave Chronic BCR inh 2%, MCF10A rereplic 1%, DT40 TDP1 CPT inconclusive, DT40 TDP1 no CPT inconclusive, SW480 rerep -12% and IL-1B inflam inh -12.
For CCCOCC(O)CCc1n[nH]c(=S)n1-c1ccccc1 (configuration not stated) the results were Chronic BCR inh 2%, MCF10A rereplic 8%, DT40 TDP1 CPT 6%, DT40 TDP1 no CPT -2%, SW480 rerep -9% and IL-1B inflam inh -5.
Screening Nc1cc(=O)[nH]c(SCC(=O)N2N=C(c3ccc(Cl)cc3)CC2c2ccco2)n1 (configuration not stated) returned Chronic BCR inh inconclusive, MCF10A rereplic inconclusive, DT40 TDP1 CPT 18µM*, DT40 TDP1 no CPT inconclusive, SW480 rerep 2% and IL-1B inflam inh -26.
`COC(=O)[C@H]1C[C@H](OC(=O)NCc2ccco2)[C@@]2(O)CN(S(=O)(=O)c3ccc(C)cc3)CC2[C@H]1C(=O)OC` (some centres not stated) gave DT40 TDP1 CPT inconclusive, DT40 TDP1 no CPT inconclusive and IL-1B inflam inh -64*.

High-throughput results as filed in PubChem BioAssay.
